Where “and” joins values, the source holds several entries; their conditions need not be identical. Identical values can stand only once. Results filed as inconclusive are left out. The source holds several records for some structures; these can differ, active in one and inactive in another. Calls of active or inactive are those of the source. The call rests on the fitted dose curve; in most records, active means well fitted curve in the direction sought with a large enough effect in the repeat runs; inconclusive means weak or mixed curves; inactive means no such curve, though single readings can be large; an effect the other way counts as inactive or inconclusive.
Key:
[1] = A CellTox Green Cytotoxicity Assay to monitor cytotoxicity in HepG2 cells - 0 hour (AID 1224882); conditions: CellTox Green fluorescence; series mostly up to 76.8 µM; further: nearly all actives have a fitted effect of over 35% in size; further: potency means the concentration at half of the fitted maximal effect
Outline: (§1)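 Cells and non-lytic dye reagent are dispensed together (600 HepG2 cells/well) and incubated 5 h before DMSO compound transfer. Kinetic fluorescence is then recorded in the same wells during 40 h at 37 C.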

[2] = A CellTox Green Cytotoxicity Assay to monitor cytotoxicity in HepG2 cells - 32 hour (AID 1224883); conditions: CellTox Green fluorescence; series mostly up to 76.8 µM; further: nearly all actives have a fitted effect of over 50% in size; further: potency means the concentration at half of the fitted maximal effect
Outline: as §1

[3] = A CellTox Green Cytotoxicity Assay to monitor cytotoxicity in HEK293 cells - 8 hour (AID 1224884); conditions: CellTox Green fluorescence; series mostly up to 76.8 µM; further: nearly all actives have a fitted effect of over 35% in size; further: potency means the concentration at half of the fitted maximal effect
Outline: (§2)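 Cells (HEK293, 600/well) and dye reagent are dispensed together. After 5 h at 37 C, 23 nL compound is pinned in. Plates stay at 37 C for 40 h with fluorescence read at 0h, 8h, 16h, 24h, 32h and 40h.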

[4] = qHTS RealTime-Glo MT Cell Viability Assay in HEK293 cells - 24 hour (AID 1224886); conditions: RealTime-Glo luminescence; series mostly up to 76.8 µM; further: nearly all actives have a fitted effect of over 50% in size; further: potency means the concentration at half of the fitted maximal effect
Outline: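 HEK293 cells seeded with NanoLuc/prosubstrate reagent, rested 5 h at 37 C, then dosed and kept at 37 C up to 40 h. Nonlytic real-time luminescence from viable cells read at 0, 8, 16, 24, 32 and 40 h.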

[5] = qHTS RealTime-Glo MT Cell Viability Assay in HEK293 cells - 8 hour (AID 1224887); conditions: RealTime-Glo luminescence; series mostly up to 76.8 µM; further: nearly all actives have a fitted effect of over 50% in size; further: potency means the concentration at half of the fitted maximal effect
Outline: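 Real-time viability in HEK293: signal arises when living cells convert a prosubstrate for NanoLuc in the medium, so luminescence tracks viable cell number. Compound (23 nL, DMSO) added 5 h post-seeding; kinetic reads at 0–40 h, 37 C.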

[6] = A CellTox Green Cytotoxicity Assay to monitor cytotoxicity in HEK293 cells - 16 hour (AID 1224888); conditions: CellTox Green fluorescence; series mostly up to 76.8 µM; further: nearly all actives have a fitted effect of over 35% in size; further: potency means the concentration at half of the fitted maximal effect
Outline: as §2

[7] = qHTS RealTime-Glo MT Cell Viability Assay in HepG2 cells - 0 hour (AID 1224889); conditions: RealTime-Glo luminescence; series mostly up to 76.8 µM; further: nearly all actives have a fitted effect of over 50% in size; further: potency means the concentration at half of the fitted maximal effect
Outline: (§3)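 HepG2 cells (600/well) were dispensed with RealTime-Glo reagents, incubated 5 h at 37 °C, then treated with compounds in DMSO for up to 40 h. Nonlytic NanoLuc luminescence reflecting viable cells was read at each stated time point.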

[8] = A CellTox Green Cytotoxicity Assay to monitor cytotoxicity in HepG2 cells - 8 hour (AID 1224890); conditions: CellTox Green fluorescence; series mostly up to 76.8 µM; further: nearly all actives have a fitted effect of over 45% in size; further: potency means the concentration at half of the fitted maximal effect
Outline: as §1

[9] = A CellTox Green Cytotoxicity Assay to monitor cytotoxicity in HEK293 cells - 32 hour (AID 1224881); conditions: CellTox Green fluorescence; series mostly up to 76.8 µM; further: nearly all actives have a fitted effect of over 40% in size; further: potency means the concentration at half of the fitted maximal effect
Outline: as §2

[10] = qHTS RealTime-Glo MT Cell Viability Assay in HepG2 cells - 16 hour (AID 1224885); conditions: RealTime-Glo luminescence; series mostly up to 76.8 µM; further: nearly all actives have a fitted effect of over 50% in size
Outline: as §3

Measured: Potency

CC(=O)C1(C)CC2=C(CCCC2(C)C)CC1C (stereo not drawn)
not listed: [9] | [10]
inactive: all other assays above

COC(=O)CCC(=O)OC
not listed: [10]
inactive: all other assays above

CC1=CC2C3CC(C=C3C)C2C1 (stereo not drawn)
inactive and 38.9 µM (active): [9]
inactive and 24.5 µM (active): [2]
inactive: [4] | [5] | [7]
inactive and 27.5 µM (active): [1]
inactive and 43.6 µM (active): [3]

C=C(C)C(=O)OCCOC(=O)C(=C)C
not listed: [10]
inactive: all other assays above

c1ccc(Nc2ccccc2)cc1
17.4 µM (active) and inactive: [4]
38.9 µM (active) and inactive: [2]
21.9 µM (active) and inactive: [9]
not listed: [8] | [10]
inactive: all other assays above

C#C[C@]1(O)CC[C@H]2[C@@H]3CCc4cc(OC)ccc4[C@H]3CC[C@@]21C
active: [2] 23.9 µM | [4] 34.7 µM and 19 µM
not listed: [5] | [9]
inactive: all other assays above

CCOCCOCCO
not listed: [10]
inactive: all other assays above

C#C[C@]1(O)CC[C@H]2[C@@H]3CCC4=Cc5oncc5C[C@]4(C)[C@H]3CC[C@@]21C
active: [9] 49 µM
inactive: [1] | [2] | [3] | [6] | [8]

O=CCCCC=O
42.1 µM (active) and inactive: [4]
not listed: [2] | [10]
inactive: all other assays above

Brc1cc(Oc2cc(Br)c(Br)c(Br)c2Br)c(Br)c(Br)c1Br
not listed: [8] | [10]
inactive: all other assays above

O=C(c1ccc(OCCN2CCCCC2)cc1)c1c(-c2ccc(O)cc2)sc2cc(O)ccc12
inactive: [1] | [3] | [7] | [8]
active: [2] 49 µM and 54.9 µM | [4] 19.5 µM | [5] 21.9 µM
54.9 µM (active) and inactive: [9]

CC(C)=CCCC(C)CCO (stereo not drawn)
not listed: [8] | [10]
inactive: all other assays above

c1ccc2c(c1)c1cccc3ccc4cccc2c4c31
inactive and 19.5 µM (active): [4]
not listed: [10]
inactive: all other assays above

CN(C)C(=N)N=C(N)N
not listed: [8] | [10]
inactive: all other assays above

O=C(OCc1ccccc1)c1ccccc1O
not listed: [10]
inactive: all other assays above

O=C(/C=C/C=C/c1ccc2c(c1)OCO2)N1CCCCC1
not listed: [4] | [10]
inactive: all other assays above

C[C@]12CC[C@H]3[C@@H](CCC4=CC(=O)CC[C@@]43C)[C@@H]1CC[C@@H]2C(=O)CO
active: [4] 24.5 µM | [7] 4.36 µM and 9.52 µM
not listed: [10]
inactive: all other assays above

COc1cccc2c1C(=O)c1c(O)c3c(c(O)c1C2=O)C[C@@](O)(C(=O)CO)C[C@@H]3O[C@H]1C[C@H](N)[C@H](O)[C@H](C)O1
inactive and 21.3 µM (active): [2]
active: [4] 155 nM and 301 nM
not listed: [3]
inactive: all other assays above

Nc1ccc(Cl)cc1Cl
not listed: [8] | [10]
inactive: all other assays above

CN(C)CCC=C1c2ccccc2CCc2ccccc21
active: [2] 55 µM and 43.6 µM and 26.8 µM
not listed: [7] | [10]
inactive: all other assays above

Cc1cc2nc3c(=O)[nH]c(=O)nc-3n(C[C@H](O)[C@H](O)[C@H](O)CO)c2cc1C
inactive: [4] | [5] | [7]
active: [9] 48.5 µM and 45.5 µM and 11.7 µM | [1] 43.2 µM and 40.5 µM and 11.7 µM | [2] 43.2 µM and 40.5 µM and 11.7 µM | [3] 43.2 µM and 40.5 µM and 11.7 µM | [6] 43.2 µM and 40.5 µM and 11.7 µM | [8] 43.2 µM and 40.5 µM and 11.7 µM

O=C(Nc1ccc([N+](=O)[O-])cc1Cl)c1cc(Cl)ccc1O
active: [9] 38.9 µM | [2] 4.9 µM and 2.93 µM | [4] 5.49 µM and 1.04 µM
not listed: [10]
inactive: all other assays above

c1ccc2sc(SSN3CCOCC3)nc2c1
active: [9] 38.8 µM and 54.9 µM | [2] 54.8 µM and 54.9 µM | [4] 38.8 µM and 49 µM | [5] 48.9 µM
not listed: [10]
inactive: all other assays above

CC(C)OB(OC(C)C)OC(C)C
not listed: [10]
inactive: all other assays above

Clc1nc(Cl)c(Cl)c(Cl)c1Cl
not listed: [8] | [10]
inactive: all other assays above

— PubChem BioAssay (Tox21)
